Test results reported in PubChem BioAssay AID1159580 (chemical genetic matrix, 2015).
Screen size: about 5,500 compounds; about 2,000 (36%) were called active. About 18% were inconclusive and are not listed. No stated cut-off is given here; in the data, active means normalized growth mostly below about 0.91 (no sharp cut-off); inconclusive means no clear call, values can overlap the other calls; inactive means mostly above about 0.92. The list shows a part of the results.

Assay: chemical genetic growth profiling, strain panel (AID 1159580);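 further: tested at 20 µM; growth read once vehicle control cultures reached saturation at 30 °C; 1 = growth at the plate median or of vehicle wells; lower values mean less growth of the strain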
Settings: S. cerevisiae deletion strains, growth OD

Measured: normalized growth

COc1ccc(/C=C/C(=O)c2ccc(O)cc2O)cc1
active: locus YAL021C, strain ccr4, active compounds read low 0.643 | locus YAL026C, strain drs2, active compounds read low 0.39 | locus YAL030W, strain snc1, active compounds read low 0.477 | locus YBL061C, strain skt5, active compounds read low 0.371 | locus YBR009C, strain hhf1, active compounds read low 0.329 | locus YBR023C, strain chs3, active compounds read low 0.296 | locus YBR171W, strain sec66, active compounds read low 0.736 | locus YBR231C, strain swc5, active compounds read low 0.35 | locus YBR279W, strain paf1, active compounds read low 0.486 | locus YCL011C, strain gbp2, active compounds read low 0.414 | locus YCL016C, strain dcc1, active compounds read low 0.398 | locus YCL061C, strain MRC1, active compounds read low 0.494 | locus YCL069W, strain vba3, active compounds read low 0.436 | locus YCR088W, strain abp1, active compounds read low 0.637 | locus YDL005C, strain med2, active compounds read low 0.412 | locus YDL040C, strain nat1, active compounds read low 0.68 | locus YDR001C, strain nth1, active compounds read low 0.546 | locus YDR069C, strain doa4, active compounds read low 0.815 | locus YDR137W, strain rgp1, active compounds read low 0.218 | locus YDR159W, strain sac3, active compounds read low 0.355 | locus YDR195W, strain ref2 0.69 | locus YDR297W, strain sur2, active compounds read low 0.643 | locus YDR334W, strain swr1, active compounds read low 0.383 | locus YDR335W, strain msn5, active compounds read low 0.477 | locus YDR392W, strain spt3, active compounds read low 0.107 | locus YEL003W, strain gim4, active compounds read low 0.333 | locus YEL037C, strain rad23, active compounds read low 0.678 | locus YEL061C, strain CIN8 (second series), active compounds read low 0.222 | locus YER015W, strain faa2, active compounds read low 0.496 | locus YER016W, strain bim1, active compounds read low 0.488 | locus YER111C, strain swi4, active compounds read low 0.193 | locus YER155C, strain BEM2 (second series), active compounds read low 0.125 | locus YFR010W, strain ubp6, active compounds read low 0.661 | locus YGL167C, strain pmr1, active compounds read low 0.782 | locus YGL173C, strain kem1, active compounds read low 0.326 | locus YGL227W, strain vid30, active compounds read low 0.246 | locus YGL240W, strain doc1, active compounds read low 0.349 | locus YGL253W, strain hxk2, active compounds read low 0.23 | locus YHR013C, strain ard1, active compounds read low 0.352 | locus YHR027C, strain rpn1, active compounds read low 0.59 | locus YHR030C, strain SLT2, active compounds read low 0.458 | locus YHR079C, strain IRE1, active compounds read low 0.48 | locus YHR142W, strain chs7, active compounds read low 0.175 | locus YJL092W, strain hpr5, active compounds read low 0.523 | locus YJL095W, strain BCK1 (second series), active compounds read low 0.187 | locus YJL095W, strain BCK1, active compounds read low 0.423 | locus YJL115W, strain asf1, active compounds read low 0.56 | locus YJL129C, strain trk1, active compounds read low 0.386 | locus YJL154C, strain vps35, active compounds read low 0.697 | locus YJL164C, strain tpk1, active compounds read low 0.324 | locus YJL166W, strain qcr8, active compounds read low 0.266 | locus YJL187C, strain SWE1, active compounds read low 0.492 | locus YJR066W, strain TOR1, active compounds read low 0.439 | locus YKL160W, strain elf1, active compounds read low 0.299 | locus YKR026C, strain gcn3, active compounds read low 0.784 | locus YKR091W, strain srl3, active compounds read low 0.699 | locus YLL001W, strain dnm1, active compounds read low 0.528 | locus YLL026W, active compounds read low 0.267 | locus YLL041C, strain sdh2, active compounds read low 0.615 | locus YLR027C, strain aat2, active compounds read low 0.369 | locus YLR113W, strain HOG1, active compounds read low 0.361 | locus YLR221C, strain rsa3, active compounds read low 0.28 | locus YLR258W, strain gsy2, active compounds read low 0.476 | locus YLR262C, strain YPT6 (second series), active compounds read low 0.221 | locus YLR320W, strain mms22, active compounds read low 0.14 | locus YLR342W, strain FKS1, active compounds read low 0.313 | locus YLR357W, strain rsc2, active compounds read low 0.633 | locus YLR370C, strain arc18, active compounds read low 0.619 | locus YLR384C, strain iki3, active compounds read low 0.671 | locus YML120C, strain ndi1, active compounds read low 0.336 | locus YMR058W, strain fet3, active compounds read low 0.34 | locus YMR125W, strain sto1, active compounds read low 0.205 | locus YMR129W, active compounds read low 0.707 | locus YMR205C, strain PFK2, active compounds read low 0.26 | locus YMR231W, strain pep5, active compounds read low 0.462 | locus YNL071W, strain lat1, active compounds read low 0.0785 | locus YNL183C, strain NPR1, active compounds read low 0.516 | locus YNL209W, strain ssb2, active compounds read low 0.661 | locus YNL248C, strain rpa49, active compounds read low 0.402 | locus YNL322C, strain KRE1 (second series), active compounds read low 0.618 | locus YNR049C, strain mso1, active compounds read low 0.631 | locus YOR001W, strain rrp6, active compounds read low 0.444 | locus YOR070C, strain gyp1, active compounds read low 0.336 | locus YOR080W, strain dia2, active compounds read low 0.631 | locus YOR083W, strain WHI5, active compounds read low 0.479 | locus YOR106W, strain vam3, active compounds read low 0.38 | locus YOR231W, strain MKK1, active compounds read low 0.495 | locus YOR265W, strain rbl2, active compounds read low 0.535 | locus YOR270C, strain vph1, active compounds read low 0.161 | locus YOR290C, strain snf2, active compounds read low 0.28 | locus YPL051W, strain arl3, active compounds read low 0.273 | locus YPL078C, strain atp4, active compounds read low 0.32 | locus YPL106C, strain sse1, active compounds read low 0.458 | locus YPL240C, strain hsp82, active compounds read low 0.44 | locus YPL256C, strain CLN2, active compounds read low 0.5
